Several values for one entry are separate records, joined by “and”; a condition that tells them apart may be missing. Equal entries are not always repeated. A structure can be active in one record and inactive in another. Activity calls are given as the source filed them. Rule for the calls: active = hit-call score of the fitted dose curve at least 0.9, where 1 is the maximum; inactive = score below 0.9.
Tests used:
Conditions in all cases: mRNA level, 48 h; actives raise or lower the signal
[1] = read-out: Nuclear factor NF-kappa-B p105 subunit (Homo sapiens) (UniProt P19838); experiment: LTEA_HepaRG_NFKB1: Life Technologies and Expression Analysis (LTEA) Assay for Nuclear Factor Kappa B Subunit 1 (NFKB1) using HepaRG (AID 2283521);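 for outcome: TaqMan qRT-PCR transcript normalised to ACTB GAPDH and POLR2A housekeeping genes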
Procedure, shortened: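 Human HepaRG cells receive eight half-log concentrations, highest 100 uM, for 48 h. NFKB1 expression is then quantified by qRT-PCR and analysed for up- or down-regulation relative to 0.5% DMSO vehicle.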

[2] = read-out: Protein phosphatase 2A (PPP2R4), PTPA (gene 5524); experiment: LTEA_HepaRG_PPP2R4: Life Technologies and Expression Analysis (LTEA) Assay for Protein phosphatase 2A (PPP2R4) using HepaRG (AID 2283522)
Procedure, shortened: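 Readout is PPP2R4 transcript level by microfluidic qRT-PCR after 48 h chemical treatment of human HepaRG liver cells. Concentrations spanned 100 uM downward in half-log steps; gain or loss of signal was fitted relative to DMSO.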

[3] = read-out: Phosphatase and tensin (PTEN), PTEN (gene 5728); experiment: LTEA_HepaRG_PTEN: Life Technologies and Expression Analysis (LTEA) Assay for Phosphatase and tensin (PTEN) using HepaRG (AID 2283523)
Procedure, shortened: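 Differentiated human HepaRG cells, plated 48 h then switched to serum-free induction medium, were exposed in duplicate for 48 h to eight half-log concentrations up to 100 uM in 0.5% DMSO. PTEN mRNA measured by TaqMan qRT-PCR, normalized to ACTB/GAPDH/POLR2A, bidirectional fit versus DMSO.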

[4] = read-out: solute carrier (SLC22A1), SLC22A1 (gene 6580); experiment: LTEA_HepaRG_SLC22A1: Life Technologies and Expression Analysis (LTEA) Assay for solute carrier (SLC22A1) using HepaRG (AID 2283524)
Procedure, shortened: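 Human HepaRG cells were plated 48 h, switched to serum-free induction medium, then exposed in duplicate for 48 h to 8-point half-log series from 100 uM in 0.5% DMSO. SLC22A1 mRNA measured by qRT-PCR, normalized to ACTB/GAPDH/POLR2A, fitted bidirectionally versus DMSO.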

[5] = read-out: Pyruvate Dehydrogenase Kinase 4 (PDK4), PDK4 (gene 5166); experiment: LTEA_HepaRG_PDK4: Life Technologies and Expression Analysis (LTEA) Assay for Pyruvate Dehydrogenase Kinase 4 (PDK4) using HepaRG (AID 2283525)
Procedure, shortened: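 Differentiated human HepaRG cells, pre-cultured 48 h, were exposed in duplicate for 48 h in serum-free induction medium to eight half-log concentrations up to 100 uM in 0.5% DMSO. PDK4 mRNA was quantified by qRT-PCR, normalized to ACTB, GAPDH and POLR2A, bidirectional fitting versus DMSO.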

[6] = read-out: NAD(P)H dehydrogenase [quinone] 1 (NQO1), NQO1 (gene 1728); experiment: LTEA_HepaRG_NQO1: Life Technologies and Expression Analysis (LTEA) Assay for NAD(P)H dehydrogenase [quinone] 1 (NQO1) using HepaRG (AID 2283526)
Procedure, shortened: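 HepaRG, 48 h post-plating → serum-free induction medium → test chemical 48 h (duplicate, 100 uM top, half-log x8, 0.5% DMSO) → RNA isolation → qRT-PCR, ACTB/GAPDH/POLR2A normalization; bidirectional curve fit vs DMSO baseline.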

[7] = read-out: Nuclear factor erythroid 2-related factor 2 (Homo sapiens) (UniProt Q16236); experiment: LTEA_HepaRG_NFE2L2: Life Technologies and Expression Analysis (LTEA) Assay for Nuclear factor erythroid 2-related factor 2 (NFE2L2) Transcription Factor using HepaRG (AID 2283527);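 for outcome: TaqMan qRT-PCR transcript level normalised to ACTB GAPDH and POLR2A housekeeping genes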
Procedure, shortened: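 Differentiated human HepaRG cells in serum-free induction medium were exposed for 48 h to eight concentrations (top 100 uM, half-log dilutions, 0.5% DMSO), in duplicate. NFE2L2 mRNA was quantified by TaqMan qRT-PCR, normalized to ACTB, GAPDH and POLR2A, with bidirectional fitting versus DMSO.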

[8] = read-out: succinate dehydrogenase complex iron sulfur subunit B (SDHB), SDHB (gene 6390); experiment: LTEA_HepaRG_SDHB: Life Technologies and Expression Analysis (LTEA) Assay for succinate dehydrogenase complex iron sulfur subunit B (SDHB) using HepaRG (AID 2283528)
Procedure, shortened: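 A human HepaRG culture in serum-free induction medium received test chemicals for 48 h over an eight-point range capped at 100 uM. SDHB expression change was quantified by qRT-PCR.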

[9] = read-out: Signal transducer and activator of transcription 3 (Homo sapiens) (UniProt P40763); experiment: LTEA_HepaRG_STAT3: Life Technologies and Expression Analysis (LTEA) Assay for Signal transducer and activator of transcription (STAT3) using HepaRG (AID 2283529)
Procedure, shortened: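 Differentiated human HepaRG cells in serum-free induction medium were exposed in duplicate for 48 h to eight half-log concentrations up to 100 uM in 0.5% DMSO. STAT3 mRNA was quantified by TaqMan qRT-PCR, normalized to ACTB, GAPDH and POLR2A, and fitted bidirectionally against DMSO.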

[10] = read-out: solute carrier (SLCO1B1), SLCO1B1 (gene 10599); experiment: LTEA_HepaRG_SLCO1B1: Life Technologies and Expression Analysis (LTEA) Assay for solute carrier (SLCO1B1) using HepaRG (AID 2283530)
Procedure, shortened: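 Differentiated human HepaRG cells, plated 48 h, switched to serum-free induction medium and exposed in duplicate for 48 h to 8 half-log concentrations (top 100 uM) in 0.5% DMSO. SLCO1B1 mRNA by TaqMan qRT-PCR, normalized to ACTB/GAPDH/POLR2A.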

Nuclear factor erythroid 2-related factor 2 (Homo sapiens), sequence (Q16236 whole entry, looked up): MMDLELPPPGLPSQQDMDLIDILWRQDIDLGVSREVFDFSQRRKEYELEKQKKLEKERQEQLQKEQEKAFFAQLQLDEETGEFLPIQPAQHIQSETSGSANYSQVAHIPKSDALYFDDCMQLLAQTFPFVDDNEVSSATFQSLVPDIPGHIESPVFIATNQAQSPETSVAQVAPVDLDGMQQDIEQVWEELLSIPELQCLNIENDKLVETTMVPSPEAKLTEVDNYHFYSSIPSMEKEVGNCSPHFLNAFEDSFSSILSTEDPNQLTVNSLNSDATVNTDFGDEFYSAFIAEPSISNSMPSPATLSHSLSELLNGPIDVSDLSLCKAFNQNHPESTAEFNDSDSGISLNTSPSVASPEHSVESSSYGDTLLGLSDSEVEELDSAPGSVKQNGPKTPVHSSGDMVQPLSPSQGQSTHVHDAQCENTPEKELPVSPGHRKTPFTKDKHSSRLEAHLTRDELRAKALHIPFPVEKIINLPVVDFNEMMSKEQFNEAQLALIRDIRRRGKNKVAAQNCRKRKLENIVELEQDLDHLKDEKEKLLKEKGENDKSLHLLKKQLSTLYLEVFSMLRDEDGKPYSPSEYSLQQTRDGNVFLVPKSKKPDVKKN
Nuclear factor NF-kappa-B p105 subunit (Homo sapiens), sequence (P19838 whole entry, looked up): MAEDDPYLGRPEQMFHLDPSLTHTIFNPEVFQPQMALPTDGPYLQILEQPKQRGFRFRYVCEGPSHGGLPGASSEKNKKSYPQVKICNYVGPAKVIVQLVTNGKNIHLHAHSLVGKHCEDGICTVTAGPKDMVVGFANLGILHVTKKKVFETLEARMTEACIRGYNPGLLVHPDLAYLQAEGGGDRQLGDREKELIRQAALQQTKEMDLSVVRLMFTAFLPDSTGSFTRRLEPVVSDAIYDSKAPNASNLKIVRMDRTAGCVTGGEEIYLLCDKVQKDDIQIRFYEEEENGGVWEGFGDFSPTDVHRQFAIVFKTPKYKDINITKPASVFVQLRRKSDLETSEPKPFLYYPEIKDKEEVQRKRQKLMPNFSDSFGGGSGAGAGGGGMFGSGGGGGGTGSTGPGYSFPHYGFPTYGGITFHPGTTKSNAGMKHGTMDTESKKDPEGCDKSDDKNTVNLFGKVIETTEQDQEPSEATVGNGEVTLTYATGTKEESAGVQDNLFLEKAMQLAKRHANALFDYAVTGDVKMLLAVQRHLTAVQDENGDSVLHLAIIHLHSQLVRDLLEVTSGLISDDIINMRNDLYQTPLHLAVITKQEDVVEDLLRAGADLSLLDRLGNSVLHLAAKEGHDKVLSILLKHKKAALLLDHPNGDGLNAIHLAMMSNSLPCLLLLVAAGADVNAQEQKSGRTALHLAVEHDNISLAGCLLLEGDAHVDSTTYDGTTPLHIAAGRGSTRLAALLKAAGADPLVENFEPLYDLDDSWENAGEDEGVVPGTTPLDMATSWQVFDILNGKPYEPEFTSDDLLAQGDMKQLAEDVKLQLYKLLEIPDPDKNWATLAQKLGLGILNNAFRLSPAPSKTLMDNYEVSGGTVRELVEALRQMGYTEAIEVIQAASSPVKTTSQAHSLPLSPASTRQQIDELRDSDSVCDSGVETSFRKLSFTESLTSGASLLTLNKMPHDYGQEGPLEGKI
Signal transducer and activator of transcription 3 (Homo sapiens), sequence (P40763 whole entry, looked up): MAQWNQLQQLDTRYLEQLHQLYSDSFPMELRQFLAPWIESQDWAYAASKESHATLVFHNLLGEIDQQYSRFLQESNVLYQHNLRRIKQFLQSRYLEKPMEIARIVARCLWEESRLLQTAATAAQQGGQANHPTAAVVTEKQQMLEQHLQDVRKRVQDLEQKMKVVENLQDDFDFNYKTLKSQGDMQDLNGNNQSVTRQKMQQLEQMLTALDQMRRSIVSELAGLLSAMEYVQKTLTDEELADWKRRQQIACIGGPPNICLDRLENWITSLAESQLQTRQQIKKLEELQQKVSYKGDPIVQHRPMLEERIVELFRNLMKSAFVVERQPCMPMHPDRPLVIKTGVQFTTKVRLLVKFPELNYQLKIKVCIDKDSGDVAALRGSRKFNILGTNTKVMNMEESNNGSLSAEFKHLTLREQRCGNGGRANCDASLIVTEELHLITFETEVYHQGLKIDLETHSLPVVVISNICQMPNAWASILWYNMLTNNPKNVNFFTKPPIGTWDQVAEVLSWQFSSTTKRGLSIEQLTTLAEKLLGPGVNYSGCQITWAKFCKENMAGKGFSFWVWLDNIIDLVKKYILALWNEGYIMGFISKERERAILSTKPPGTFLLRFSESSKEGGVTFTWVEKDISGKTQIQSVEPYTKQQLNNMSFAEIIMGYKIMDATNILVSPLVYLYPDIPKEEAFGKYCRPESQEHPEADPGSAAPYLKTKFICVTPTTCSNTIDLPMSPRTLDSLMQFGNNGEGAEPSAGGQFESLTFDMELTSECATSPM

Row | SMILES | outcome [1] | outcome [2] | outcome [3] | outcome [4] | outcome [5] | outcome [6] | outcome [7] | outcome [8] | outcome [9] | outcome [10] | AC50 [4] | AC50 [5] | AC50 [10] | AC50 [3] | AC50 [6] | AC50 [2] | AC50 [7] | AC50 [8] | AC50 [9] | AC50 [1]
1 | COP(=S)(OC)Oc1ccc(SC)c(C)c1 | inactive | inactive | inactive | inactive | inactive | inactive | inactive | inactive | inactive | inactive |  |  |  |  |  |  |  |  |  | 
2 | O=C(Nc1ccccc1)Nc1cnns1 | inactive | inactive | inactive |  |  | inactive | inactive | inactive | inactive |  | 70 µM (active) | 62.4 µM (active) | 74.2 µM (active) |  |  |  |  |  |  | 
3 | O=C1c2ccccc2C(=O)N1SC(Cl)(Cl)Cl | inactive | inactive | inactive | inactive | inactive | inactive | inactive | inactive | inactive | inactive |  |  |  |  |  |  |  |  |  | 
4 | CCC(C)(NC(=O)c1cc(Cl)c(C)c(Cl)c1)C(=O)CCl (configuration not stated) | inactive | inactive |  |  | inactive |  | inactive | inactive | inactive |  | 82.9 µM (active) |  | 75.8 µM (active) | 90.8 µM (active) | 79.8 µM (active) |  |  |  |  | 
5 | ClC1C(Cl)C(Cl)C(Cl)C(Cl)C1Cl (configuration not stated) | inactive | inactive | inactive | inactive | inactive | inactive | inactive | inactive | inactive | inactive |  |  |  |  |  |  |  |  |  | 
6 | CNC(=O)Oc1ccccc1OC(C)C | inactive | inactive | inactive | inactive | inactive | inactive | inactive | inactive | inactive | inactive |  |  |  |  |  |  |  |  |  | 
7 | O=[N+]([O-])c1c(Cl)c(Cl)c(Cl)c(Cl)c1Cl | inactive | inactive | inactive | inactive | inactive | inactive | inactive | inactive | inactive | inactive |  |  |  |  |  |  |  |  |  | 
8 | CC[C@H](C)[C@H]1O[C@]2(C=C[C@@H]1C)C[C@@H]1C[C@@H](C/C=C(\C)[C@@H](O[C@H]3C[C@H](OC)[C@@H](O[C@H]4C[C@H](OC)[C@@H](O)[C@H](C)O4)[C@H](C)O3)[C@@H](C)/C=C/C=C3\CO[C@@H]4[C@H](O)C(C)=C[C@@H](C(=O)O1)[C@]34O)O2 (tested in a mixture with another compound) | inactive |  |  |  |  |  |  |  |  |  | 9.94 µM (active) | 16.3 µM (active) | 15.2 µM (active) | 54.5 µM (active) | 49.7 µM (active) | 47.7 µM (active) | 14 µM (active) | 59.5 µM (active) | 46 µM (active) | 
9 | CC(C)N(C(=O)COc1nnc(C(F)(F)F)s1)c1ccc(F)cc1 | inactive |  | inactive |  | inactive | inactive | inactive | inactive | inactive | inactive | 39.5 µM (active) |  |  |  |  | 31.4 µM (active) |  |  |  | 
10 | O=C(NC(=O)c1c(F)cccc1F)Nc1ccc(OC(F)(F)C(F)OC(F)(F)F)c(Cl)c1 (configuration not stated) | inactive | inactive | inactive | inactive | inactive | inactive | inactive | inactive | inactive | inactive |  |  |  |  |  |  |  |  |  | 
11 | COP(=O)(OC)OC=C(Cl)Cl | inactive | inactive | inactive | inactive | inactive | inactive | inactive | inactive | inactive | inactive |  |  |  |  |  |  |  |  |  | 
12 | O=C(O)C(F)(F)C(F)(F)C(F)(F)C(F)(F)C(F)(F)C(F)(F)C(F)(F)F | inactive | inactive | inactive | inactive |  | inactive | inactive | inactive | inactive | inactive |  | 26.9 µM (active) and 21.7 µM (active) |  |  |  |  |  |  |  | 
13 | CCCN(CCC)c1c([N+](=O)[O-])cc(C(F)(F)F)cc1[N+](=O)[O-] | inactive | inactive | inactive | inactive | inactive | inactive | inactive | inactive | inactive | inactive |  |  |  |  |  |  |  |  |  | 
14 | CCOCN(C(=O)CCl)c1c(C)cccc1CC |  | inactive | inactive |  |  | inactive | inactive | inactive | inactive |  | 81.1 µM (active) | 50 µM (active) | 81.3 µM (active) |  |  |  |  |  |  | 0.338 µM (active)
15 | Cc1[nH]c(=O)n(C(C)(C)C)c(=O)c1Cl | inactive | inactive | inactive | inactive | inactive | inactive |  | inactive | inactive | inactive |  |  |  |  |  |  | 50 µM (active) |  |  | 
16 | Oc1ccc(Cl)cc1Cc1ccccc1 | inactive | inactive | inactive | inactive | inactive | inactive | inactive | inactive | inactive | inactive | 91.8 µM (active) and 91.6 µM (active) | 76.8 µM (active) and 83.6 µM (active) | 81.5 µM (active) | 86 µM (active) |  |  |  |  |  | 15.7 µM (active)
17 | N#CN | inactive | inactive | inactive | inactive | inactive | inactive | inactive | inactive | inactive | inactive |  |  |  |  |  |  |  |  |  | 
18 | Oc1cc(Cl)ccc1Oc1ccc(Cl)cc1Cl | inactive | inactive | inactive | inactive | inactive | inactive | inactive | inactive | inactive | inactive | 86 µM (active) | 82 µM (active) and 88.4 µM (active) |  |  |  |  |  |  |  | 

Source: PubChem BioAssay (EPA / NIEHS)
